# Experimental data taken from the supplement of paper PMC11732987, “Enantioselective OTUD7B fragment discovery through chemoproteomics screening and high-throughput optimisation” (Communications Chemistry, 2025).
# Unmarked numbers belong to inactive results.
# Experiments:
# Assay in all cases: log2 ratio of Biotin-Ahx-Ub-VS probe labelling (fragment/DMSO); higher = less target engagement (more negative = stronger competition), active = hit call of the paper (q ≤ 0.05, log2 ratio ≤ -1)
# Conditions in all cases: compound concentration: 200 uM; treatment time: 3 h
# [1] = molecular target: T1, USP19 (UniProt O94966)
# T1 sequence (whole entry): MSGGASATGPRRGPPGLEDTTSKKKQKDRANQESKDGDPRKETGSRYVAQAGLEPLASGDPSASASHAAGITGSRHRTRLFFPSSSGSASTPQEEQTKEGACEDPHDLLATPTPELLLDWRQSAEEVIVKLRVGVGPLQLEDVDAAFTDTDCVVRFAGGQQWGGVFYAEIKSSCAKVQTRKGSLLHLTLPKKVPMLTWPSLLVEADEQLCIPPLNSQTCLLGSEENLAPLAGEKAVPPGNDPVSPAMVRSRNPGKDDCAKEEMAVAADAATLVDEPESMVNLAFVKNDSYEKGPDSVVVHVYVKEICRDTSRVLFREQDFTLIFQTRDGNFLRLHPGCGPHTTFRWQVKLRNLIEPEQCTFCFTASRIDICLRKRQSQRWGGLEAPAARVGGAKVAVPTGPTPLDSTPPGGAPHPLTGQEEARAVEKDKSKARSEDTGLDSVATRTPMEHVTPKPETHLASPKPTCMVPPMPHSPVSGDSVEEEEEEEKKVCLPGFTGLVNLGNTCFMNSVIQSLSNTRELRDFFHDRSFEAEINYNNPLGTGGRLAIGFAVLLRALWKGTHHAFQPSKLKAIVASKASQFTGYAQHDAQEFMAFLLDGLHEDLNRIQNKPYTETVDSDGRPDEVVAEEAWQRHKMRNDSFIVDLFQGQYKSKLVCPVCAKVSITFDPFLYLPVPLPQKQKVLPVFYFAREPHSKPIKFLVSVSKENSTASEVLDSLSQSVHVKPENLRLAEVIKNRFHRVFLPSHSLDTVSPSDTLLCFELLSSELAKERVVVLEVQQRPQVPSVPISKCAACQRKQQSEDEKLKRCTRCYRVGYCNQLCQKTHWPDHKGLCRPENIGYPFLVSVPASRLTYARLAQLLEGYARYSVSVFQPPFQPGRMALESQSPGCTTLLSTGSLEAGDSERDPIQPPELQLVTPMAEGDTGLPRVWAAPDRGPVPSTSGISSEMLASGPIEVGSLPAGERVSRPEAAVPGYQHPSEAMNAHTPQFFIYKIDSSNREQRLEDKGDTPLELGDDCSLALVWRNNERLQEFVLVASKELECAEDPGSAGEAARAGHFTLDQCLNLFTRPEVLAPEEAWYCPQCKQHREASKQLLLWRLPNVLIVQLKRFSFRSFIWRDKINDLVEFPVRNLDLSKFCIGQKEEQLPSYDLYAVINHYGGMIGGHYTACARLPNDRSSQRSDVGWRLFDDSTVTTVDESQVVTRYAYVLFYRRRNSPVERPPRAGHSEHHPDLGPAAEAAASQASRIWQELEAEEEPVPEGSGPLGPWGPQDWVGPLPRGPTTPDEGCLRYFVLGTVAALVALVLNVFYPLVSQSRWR
# Method in brief: (§1)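 Average log2 ratios of fragment over vehicle were obtained by unpaired t-test from global-median-normalised Spectronaut label-free quantities. Proteins with ≥2 unique peptides were included. HEK293T lysate (495 µg per sample) was treated in triplicate with fragment at 200 µM or vehicle for 3 h, then with Biotin-Ahx-Ub-VS at 0.5 µM final for 1 h, and labelled DUBs were NeutrAvidin-enriched and run by diaPASEF LC-MS/MS.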
# [2] = molecular target: T2, USP22 (UniProt Q9UPT9)
# T2 sequence (whole entry): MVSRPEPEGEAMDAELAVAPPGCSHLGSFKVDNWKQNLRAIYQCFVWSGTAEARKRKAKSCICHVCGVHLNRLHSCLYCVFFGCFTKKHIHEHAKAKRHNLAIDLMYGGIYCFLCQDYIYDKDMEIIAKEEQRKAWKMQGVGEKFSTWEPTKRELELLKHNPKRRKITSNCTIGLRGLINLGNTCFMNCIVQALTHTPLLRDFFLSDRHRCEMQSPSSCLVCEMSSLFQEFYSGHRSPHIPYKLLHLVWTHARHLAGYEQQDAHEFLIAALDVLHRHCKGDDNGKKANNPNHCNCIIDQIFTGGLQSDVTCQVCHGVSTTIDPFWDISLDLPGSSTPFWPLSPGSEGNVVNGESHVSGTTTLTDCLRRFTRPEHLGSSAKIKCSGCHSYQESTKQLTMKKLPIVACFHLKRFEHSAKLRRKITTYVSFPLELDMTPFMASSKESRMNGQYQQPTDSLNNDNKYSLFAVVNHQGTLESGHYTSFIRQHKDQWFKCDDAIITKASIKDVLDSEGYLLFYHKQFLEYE
# Method in brief: as §1
# [3] = molecular target: USP24 (UniProt Q9UPU5)
# Method in brief: as §1
# [4] = molecular target: T3, USP25 (UniProt Q9UHP3)
# T3 sequence (whole entry): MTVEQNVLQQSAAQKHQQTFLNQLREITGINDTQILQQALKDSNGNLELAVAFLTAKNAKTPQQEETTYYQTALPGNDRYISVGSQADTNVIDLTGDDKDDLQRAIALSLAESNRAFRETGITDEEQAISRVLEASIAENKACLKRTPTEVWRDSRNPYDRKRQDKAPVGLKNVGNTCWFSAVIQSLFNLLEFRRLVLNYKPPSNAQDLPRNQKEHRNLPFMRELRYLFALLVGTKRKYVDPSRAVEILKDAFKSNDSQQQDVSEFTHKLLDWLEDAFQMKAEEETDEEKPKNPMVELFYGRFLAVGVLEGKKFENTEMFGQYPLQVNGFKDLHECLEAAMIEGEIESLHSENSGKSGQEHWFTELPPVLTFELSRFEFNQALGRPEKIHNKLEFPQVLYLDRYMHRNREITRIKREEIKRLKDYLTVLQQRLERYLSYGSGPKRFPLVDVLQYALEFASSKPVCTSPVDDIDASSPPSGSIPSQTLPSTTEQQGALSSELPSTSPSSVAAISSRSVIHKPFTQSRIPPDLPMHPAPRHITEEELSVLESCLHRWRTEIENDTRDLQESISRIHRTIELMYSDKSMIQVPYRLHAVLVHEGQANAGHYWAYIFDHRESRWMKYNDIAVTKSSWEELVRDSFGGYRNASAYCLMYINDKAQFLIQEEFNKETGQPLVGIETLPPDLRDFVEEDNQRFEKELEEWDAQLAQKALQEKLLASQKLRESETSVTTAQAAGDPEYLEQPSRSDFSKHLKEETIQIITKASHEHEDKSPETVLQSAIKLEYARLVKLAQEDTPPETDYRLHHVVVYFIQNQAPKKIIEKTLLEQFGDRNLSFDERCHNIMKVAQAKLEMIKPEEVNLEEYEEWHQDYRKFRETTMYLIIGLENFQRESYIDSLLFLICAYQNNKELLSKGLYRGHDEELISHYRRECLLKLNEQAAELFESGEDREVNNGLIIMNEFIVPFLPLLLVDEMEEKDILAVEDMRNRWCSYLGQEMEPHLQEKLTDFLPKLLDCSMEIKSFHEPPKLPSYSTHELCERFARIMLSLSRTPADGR
# Method in brief: as §1
# [5] = molecular target: T4, USP28 (UniProt Q96RU2)
# T4 sequence (whole entry): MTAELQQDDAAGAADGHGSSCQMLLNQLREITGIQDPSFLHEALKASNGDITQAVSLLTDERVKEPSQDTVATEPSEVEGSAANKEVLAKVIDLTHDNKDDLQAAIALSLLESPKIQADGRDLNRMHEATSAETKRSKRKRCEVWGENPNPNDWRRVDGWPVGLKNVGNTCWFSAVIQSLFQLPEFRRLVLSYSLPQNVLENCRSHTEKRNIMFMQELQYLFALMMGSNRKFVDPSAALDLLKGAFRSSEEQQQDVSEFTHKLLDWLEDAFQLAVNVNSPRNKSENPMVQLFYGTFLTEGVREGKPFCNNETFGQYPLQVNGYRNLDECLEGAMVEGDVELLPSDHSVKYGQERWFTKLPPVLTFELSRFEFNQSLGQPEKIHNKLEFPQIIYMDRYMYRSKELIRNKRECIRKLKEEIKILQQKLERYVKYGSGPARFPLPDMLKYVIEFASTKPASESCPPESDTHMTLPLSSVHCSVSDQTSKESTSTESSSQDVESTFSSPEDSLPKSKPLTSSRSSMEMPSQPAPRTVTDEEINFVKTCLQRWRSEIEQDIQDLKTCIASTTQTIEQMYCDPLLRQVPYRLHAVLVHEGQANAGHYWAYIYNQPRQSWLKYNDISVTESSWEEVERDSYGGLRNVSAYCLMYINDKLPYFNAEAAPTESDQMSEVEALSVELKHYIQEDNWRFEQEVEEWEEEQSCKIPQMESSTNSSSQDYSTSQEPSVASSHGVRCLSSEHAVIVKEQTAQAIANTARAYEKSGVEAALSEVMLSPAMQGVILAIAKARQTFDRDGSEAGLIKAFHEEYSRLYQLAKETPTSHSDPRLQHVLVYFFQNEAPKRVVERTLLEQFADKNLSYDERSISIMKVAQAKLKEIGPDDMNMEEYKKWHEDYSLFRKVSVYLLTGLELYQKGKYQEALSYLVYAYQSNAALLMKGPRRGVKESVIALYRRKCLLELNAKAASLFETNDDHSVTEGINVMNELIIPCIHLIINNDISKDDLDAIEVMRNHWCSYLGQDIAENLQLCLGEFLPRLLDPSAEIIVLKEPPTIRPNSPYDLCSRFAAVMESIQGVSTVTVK
# Method in brief: as §1
# USP24, sequence (Q9UPU5 whole entry): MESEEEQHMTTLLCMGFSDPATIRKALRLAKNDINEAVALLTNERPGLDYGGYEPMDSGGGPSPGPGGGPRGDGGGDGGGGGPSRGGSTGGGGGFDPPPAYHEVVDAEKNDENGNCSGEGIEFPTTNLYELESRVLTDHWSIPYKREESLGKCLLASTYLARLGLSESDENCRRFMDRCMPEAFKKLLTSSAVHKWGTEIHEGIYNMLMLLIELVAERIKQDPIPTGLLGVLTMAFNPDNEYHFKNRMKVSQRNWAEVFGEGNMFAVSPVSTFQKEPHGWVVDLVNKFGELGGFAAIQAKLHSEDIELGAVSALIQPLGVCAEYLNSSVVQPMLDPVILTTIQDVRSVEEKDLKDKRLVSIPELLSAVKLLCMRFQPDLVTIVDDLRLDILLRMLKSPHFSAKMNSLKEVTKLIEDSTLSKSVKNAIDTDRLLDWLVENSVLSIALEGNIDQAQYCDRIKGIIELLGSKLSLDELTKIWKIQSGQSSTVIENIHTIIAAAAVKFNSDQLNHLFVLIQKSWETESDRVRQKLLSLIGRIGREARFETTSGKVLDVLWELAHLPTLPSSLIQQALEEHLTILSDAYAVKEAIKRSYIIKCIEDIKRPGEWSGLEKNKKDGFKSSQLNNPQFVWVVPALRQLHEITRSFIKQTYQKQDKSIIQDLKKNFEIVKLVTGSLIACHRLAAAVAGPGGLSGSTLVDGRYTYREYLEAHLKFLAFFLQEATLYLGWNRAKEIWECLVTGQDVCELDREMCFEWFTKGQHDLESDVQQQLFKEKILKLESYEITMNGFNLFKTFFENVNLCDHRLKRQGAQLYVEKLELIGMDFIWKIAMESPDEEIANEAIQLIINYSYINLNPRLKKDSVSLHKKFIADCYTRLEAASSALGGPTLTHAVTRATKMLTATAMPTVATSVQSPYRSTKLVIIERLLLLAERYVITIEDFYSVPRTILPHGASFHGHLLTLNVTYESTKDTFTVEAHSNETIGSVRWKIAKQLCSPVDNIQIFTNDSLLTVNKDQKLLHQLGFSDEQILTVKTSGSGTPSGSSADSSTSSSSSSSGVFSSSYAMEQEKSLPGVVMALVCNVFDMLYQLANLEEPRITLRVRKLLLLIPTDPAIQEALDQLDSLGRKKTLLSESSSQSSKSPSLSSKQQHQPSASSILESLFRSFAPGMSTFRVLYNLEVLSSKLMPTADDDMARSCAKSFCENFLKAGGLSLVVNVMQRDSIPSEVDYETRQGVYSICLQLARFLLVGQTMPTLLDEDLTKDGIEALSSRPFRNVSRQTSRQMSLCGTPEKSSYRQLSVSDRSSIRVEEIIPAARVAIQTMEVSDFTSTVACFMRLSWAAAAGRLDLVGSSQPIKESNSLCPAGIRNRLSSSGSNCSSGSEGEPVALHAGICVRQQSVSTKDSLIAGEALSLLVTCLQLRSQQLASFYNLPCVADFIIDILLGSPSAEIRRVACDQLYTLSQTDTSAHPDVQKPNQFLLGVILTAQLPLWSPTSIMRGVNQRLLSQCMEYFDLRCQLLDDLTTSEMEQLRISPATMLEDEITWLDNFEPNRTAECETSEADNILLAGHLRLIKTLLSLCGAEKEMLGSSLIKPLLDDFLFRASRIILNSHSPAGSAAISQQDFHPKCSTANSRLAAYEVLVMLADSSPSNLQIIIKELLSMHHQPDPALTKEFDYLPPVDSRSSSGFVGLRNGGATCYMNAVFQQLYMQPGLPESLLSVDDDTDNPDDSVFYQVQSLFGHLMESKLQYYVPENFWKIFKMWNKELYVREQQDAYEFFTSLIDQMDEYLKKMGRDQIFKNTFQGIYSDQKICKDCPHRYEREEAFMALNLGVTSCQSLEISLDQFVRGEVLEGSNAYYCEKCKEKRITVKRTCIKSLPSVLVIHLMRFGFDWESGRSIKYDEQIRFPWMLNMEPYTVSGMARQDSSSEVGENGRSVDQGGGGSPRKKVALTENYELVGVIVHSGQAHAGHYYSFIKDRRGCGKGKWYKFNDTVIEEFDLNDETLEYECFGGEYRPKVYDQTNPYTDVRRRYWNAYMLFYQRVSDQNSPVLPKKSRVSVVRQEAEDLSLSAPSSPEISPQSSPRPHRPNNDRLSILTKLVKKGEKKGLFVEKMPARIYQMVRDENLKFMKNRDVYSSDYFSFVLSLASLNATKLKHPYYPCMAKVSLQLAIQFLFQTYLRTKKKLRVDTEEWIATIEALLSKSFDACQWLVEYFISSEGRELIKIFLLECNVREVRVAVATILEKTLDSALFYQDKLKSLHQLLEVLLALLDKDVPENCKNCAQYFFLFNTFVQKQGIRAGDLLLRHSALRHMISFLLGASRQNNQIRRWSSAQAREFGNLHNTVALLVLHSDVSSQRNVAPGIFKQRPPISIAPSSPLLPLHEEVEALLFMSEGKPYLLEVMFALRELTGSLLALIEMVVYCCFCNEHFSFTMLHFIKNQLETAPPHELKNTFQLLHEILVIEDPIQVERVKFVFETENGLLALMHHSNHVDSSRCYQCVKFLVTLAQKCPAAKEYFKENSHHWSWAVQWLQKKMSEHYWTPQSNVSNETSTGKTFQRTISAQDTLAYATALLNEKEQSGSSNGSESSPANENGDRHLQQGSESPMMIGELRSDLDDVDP
smiles,measurement,setting,value
O=C(CCl)N1CCc2[nH]c3ccccc3c2C1,log2 ratio of Biotin-Ahx-Ub-VS probe labelling,[1],-0.968
same,log2 ratio of Biotin-Ahx-Ub-VS probe labelling,[2],-0.357
same,log2 ratio of Biotin-Ahx-Ub-VS probe labelling,[3],-1.93 (active)
same,log2 ratio of Biotin-Ahx-Ub-VS probe labelling,[4],-0.589
same,log2 ratio of Biotin-Ahx-Ub-VS probe labelling,[5],-0.765
